Data taken from PubChem BioAssay (Tox21).
Values joined by “and” are separate entries in the source; they are usually repeats but may differ in a detail not shown here. Equal entries are not always repeated. Results filed as inconclusive are left out. More than one record can exist for a structure, and the calls need not agree. Active and inactive are the calls of the source. Unless noted, the call rests on the fitted dose curve; in most records, active means well fitted curve in the direction sought with a large enough effect in the repeat runs; inconclusive means weak or mixed curves; inactive means no such curve, though single readings can be large; an effect the other way counts as inactive or inconclusive.

Columns and labels:
[1] = qHTS assay to identify small molecule antagonists of the estrogen related receptor (ERR) signaling pathway from Tox21 library - cell viability counter screen (AID 1224834); further: nearly all actives have a fitted effect of over 30% in size; further: potency means the concentration at half of the fitted maximal effect
Summary of the method: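 Seeded ERR cells were rested 6 h at 37 C/5% CO2 before compounds, positive and negative controls or DMSO were added. Incubation continued for 17.5 h, and viability was then quantified by CellTiter-Fluor fluorescence.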

[2] = biological target: Luciferin 4-monooxygenase (Photinus pyralis) (UniProt P08659); experiment: qHTS assay to identify small molecule inhibitors of firefly luciferase (AID 1224835); further: nearly all actives have a fitted effect of over 25% in size; further: potency means the concentration at half of the fitted maximal effect
Summary of the method: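 Biochemical qHTS: compounds run as interplate titrations against purified firefly enzyme, with D-luciferin and ATP each at its KM concentration. Light output recorded by CCD imaging.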

[3] = qHTS assay to identify small molecule agonists of the constitutive androstane receptor (CAR) signaling pathway - cell viability counter screen (AID 1224836); further: nearly all actives have a fitted effect of over 45% in size; further: potency means the concentration at half of the fitted maximal effect
Summary of the method: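 HepG2-CYP2B6-hCAR, 2500 cells/well, 4 h pre-incubation; cpd 15 conc + PK11195 0.75 uM final; 23 h, 37 C/5% CO2; CellTiter-Fluor, fluorescence.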

[4] = qHTS assay to identify small molecule antagonists of the constitutive androstane receptor (CAR) signaling pathway - cell viability counter screen (AID 1224837); further: nearly all actives have a fitted effect of over 45% in size; further: potency means the concentration at half of the fitted maximal effect
Summary of the method: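 To flag cytotoxic false antagonists, HepG2 hCAR/CYP2B6-2.2kb cells were treated 23 hr with 15-concentration compound series and 50 nM CITCO at 37 C/5% CO2; CellTiter-Fluor fluorescence was the measured end point.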

[5] = biological target: Nuclear receptor subfamily 1 group I member 3 (Homo sapiens) (UniProt Q14994); experiment: qHTS assay to identify small molecule antagonists of the constitutive androstane receptor (CAR) signaling pathway (AID 1224838);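 further: HepG2 cells stably expressing hCAR with CYP2B6 luciferase reporter stimulated by CITCO; nearly all actives have a fitted effect of over 40% in size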
Summary of the method: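 Human hepatoma HepG2 cells expressing hCAR and a CYP2B6 promoter (2.2 kb) luciferase construct; compound titration (15 points) with 50 nM CITCO final, 24 h at 37 C/5% CO2; luminescence via ONE-Glo after 30 min at room temperature.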

[6] = biological target: Nuclear receptor subfamily 1 group I member 3 (Homo sapiens) (UniProt Q14994); experiment: qHTS assay to identify small molecule agonists of the constitutive androstane receptor (CAR) signaling pathway (AID 1224839); further: nearly all actives have a fitted effect of over 15% in size; further: potency means the concentration at half of the fitted maximal effect;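 on activation: HepG2 cells stably carrying human CAR and a CYP2B6 luciferase reporter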
Summary of the method: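 HepG2-CYP2B6-hCAR cells, 2500/well, 4 h pre-incubation; compounds 15 conc.; PK11195 0.75 uM final; 24 h, 37 C/5% CO2; ONE-Glo luciferase read.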

[7] = qHTS assay to identify small molecule antagonists of the estrogen related receptor signaling pathway with the pleiotropic PPARgamma coactivator (PGC) from Tox21 10K library - cell viability counter screen (AID 1224840; active means well fitted cell-killing curve with a large enough effect in the repeat runs, not every such curve was filed as active; further: nearly all actives have a fitted effect of over 40% in size; further: potency means the concentration at half of the fitted maximal effect)
Summary of the method: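 Seeded PGC/ERR cells (2,000/well, 6 h, 37 C/5% CO2) get compound by pin tool; 17.5 h incubation at 37 C; CellTiter-Fluor added, 30 min, fluorescence measured.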

[8] = qHTS assay to identify small molecule antagonists of the estrogen related receptor signaling pathway with the pleiotropic PPARgamma coactivator (PGC) from Tox21 10K library (AID 1224841; call rule not given here; further: actives are mostly falling curves and most rising ones were filed inactive; nearly all actives have a fitted effect of over 50% in size)
Summary of the method: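 Test chemicals dissolved in DMSO were applied to pre-incubated (6 h) PGC/ERR cells at 2,000 cells/well for an 18 h, 37 C treatment; reporter luminescence was then read using One-Glo.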

[9] = biological target: Thyrotropin receptor (Homo sapiens) (UniProt P16473); experiment: qHTS assay to identify small molecule agonists of the thyroid stimulating hormone receptor (TSHR) signaling pathway (AID 1224843; calls by dose curve; further: nearly all actives have a fitted effect of over 45% in size; further: potency means the concentration at half of the fitted maximal effect)
Summary of the method: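 HEK293/TSHR, 800 cells/well; cpd 30 min RT; add cAMP-d2 + anti-cAMP-cryptate, 1 h RT; fluorescence read on plate reader. 15-pt titration, n=3.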

[10] = qHTS assay to identify small molecule agonists of the hypoxia (HIF-1) signaling pathway - cell viability counter screen (AID 1224844; calls by dose curve; further: nearly all actives have a fitted effect of over 50% in size; further: potency means the concentration at half of the fitted maximal effect)
Summary of the method: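 HRE-bla ME-180; 0.5% dFBS; cpd 17 h, 37C, 5% CO2; CellTiter-Glo lum., 30 min RT, post-FRET read, same wells.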

[11] = qHTS assay to identify small molecule agonists of the hypoxia (HIF-1) signaling pathway (AID 1224846; active means well fitted activation curve with a large enough effect in the signal ratio in the repeat runs, not every such curve was filed as active; the % refers to the signal ratio)
Summary of the method: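 Reporter induction in HRE-bla ME-180 cells is taken as agonism: cells sit 5 hrs after plating, receive compounds or DMSO only, incubate 17 hrs at 37C under 5% CO2, and are loaded with CCF4-AM for beta-lactamase FRET measurement.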

[12] = qHTS assay to identify small molecule agonists of H2AX - cell viability counter screen (AID 1224847; calls by dose curve; further: nearly all actives have a fitted effect of over 30% in size; further: potency means the concentration at half of the fitted maximal effect)
Summary of the method: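 Cells plated first: CHO-K1, 1000 per well in 10% FBS medium, incubated overnight at 37C. Then 15-point compound titration added (final DMSO 0.76%) for 3 hr. Finally CellTiter-Glo added and luminescence read.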

[13] = qHTS assay to identify small molecule antagonists of the estrogen related receptor (ERR) signaling pathway from Tox21 library (AID 1224848); further: nearly all actives have a fitted effect of over 50% in size
Summary of the method: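 Compounds dissolved in DMSO are pin-transferred onto ERR reporter cells (2,000 per well) that have settled for 6 h at 37 C. Plates then incubate 18 h at 37 C before ONE-Glo luciferase reagent and a luminescence read 30 min later.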

[14] = qHTS assay to identify small molecule agonists of the estrogen related receptor (ERR) signaling pathway from Tox21 library (AID 1224849; calls by dose curve; further: nearly all actives have a fitted effect of over 15% in size); details: ERR reporter cell line, ONE-Glo luciferase, 18 h
Summary of the method: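 Tox21 compounds tested for ERR agonism in an NTP reporter cell line: 18 h treatment at 37 C, then ONE-Glo luminescence.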

[15] = qHTS RealTime-Glo MT Cell Viability Assay in HepG2 cells - 24 hour (AID 1224867); further: nearly all actives have a fitted effect of over 50% in size
Summary of the method: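 HepG2 cells (600/well) were dispensed with RealTime-Glo reagents, incubated 5 h at 37 °C, then treated with compounds in DMSO for up to 40 h. Nonlytic NanoLuc luminescence reflecting viable cells was read at each stated time point.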

[16] = qHTS RealTime-Glo MT Cell Viability Assay in HEK293 cells - 32 hour (AID 1224868); further: nearly all actives have a fitted effect of over 50% in size; further: potency means the concentration at half of the fitted maximal effect
Summary of the method: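 HEK293 cells seeded with NanoLuc/prosubstrate reagent, rested 5 h at 37 C, then dosed and kept at 37 C up to 40 h. Nonlytic real-time luminescence from viable cells read at 0, 8, 16, 24, 32 and 40 h.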

[17] = A CellTox Green Cytotoxicity Assay to monitor cytotoxicity in HEK293 cells - 0 hour (AID 1224869); further: nearly all actives have a fitted effect of over 50% in size
Summary of the method: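 Tox21 screen in HEK293: membrane-impermeant cyanine dye fluoresces on binding dead-cell DNA; compound pinned 5 h post-seeding, plates held at 37 C, signal read repeatedly through 40 h.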

[18] = qHTS assay to identify small molecule agonists of H2AX (AID 1224845; active means well fitted activation curve with a large enough effect in the signal ratio in the repeat runs, not every such curve was filed as active; the % refers to the signal ratio)
Summary of the method: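 Wild-type CHO-K1 cells, plated overnight, exposed 3hr at 37C to 15 concentrations (0.76% DMSO final). Lysed, then HTRF anti-pH2AX (S139) cryptate and anti-H2AX-d2 antibodies, 24 hr room temperature; 665/620 nm emission read.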

[19] = qHTS assay to identify small molecule agonists of the estrogen related receptor signaling pathway with the pleiotropic PPARgamma coactivator (PGC) from Tox21 10K library (AID 1224842); further: nearly all actives have a fitted effect of over 15% in size; further: potency means the concentration at half of the fitted maximal effect
Summary of the method: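 PGC/ERR reporter cell line, 2,000 cells per well, incubated 6 h at 37 C before 23 nL compound in DMSO was added. After 18 h at 37 C, One-Glo luminescence read following 30 min at room temperature.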

[20] = qHTS assay to identify small molecule agonists of the estrogen related receptor signaling pathway with the pleiotropic PPARgamma coactivator (PGC) (AID 1224823)
Summary of the method: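 Luminescence readout (One-Glo, 30 min RT) from PGC/ERR cell line treated 18 h at 37 C with pin-tool-delivered DMSO compound solutions; cells plated 6 h before dosing. Quantitative HTS format.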
On the % scale 0 is the no-effect control and ±100 the full control effect.

Chain of Nuclear receptor subfamily 1 group I member 3 (Homo sapiens) (Q14994 whole entry, looked up): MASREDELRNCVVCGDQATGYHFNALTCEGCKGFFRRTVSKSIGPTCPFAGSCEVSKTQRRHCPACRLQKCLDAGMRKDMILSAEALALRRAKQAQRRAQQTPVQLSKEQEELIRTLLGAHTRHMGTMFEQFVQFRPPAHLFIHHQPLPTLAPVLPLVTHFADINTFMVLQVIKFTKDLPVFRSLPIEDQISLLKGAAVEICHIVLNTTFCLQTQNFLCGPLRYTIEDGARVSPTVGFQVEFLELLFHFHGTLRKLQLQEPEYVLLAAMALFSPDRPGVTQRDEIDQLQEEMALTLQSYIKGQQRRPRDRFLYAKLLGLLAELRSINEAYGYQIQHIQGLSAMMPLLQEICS
Chain of Thyrotropin receptor (Homo sapiens) (P16473 whole entry, looked up): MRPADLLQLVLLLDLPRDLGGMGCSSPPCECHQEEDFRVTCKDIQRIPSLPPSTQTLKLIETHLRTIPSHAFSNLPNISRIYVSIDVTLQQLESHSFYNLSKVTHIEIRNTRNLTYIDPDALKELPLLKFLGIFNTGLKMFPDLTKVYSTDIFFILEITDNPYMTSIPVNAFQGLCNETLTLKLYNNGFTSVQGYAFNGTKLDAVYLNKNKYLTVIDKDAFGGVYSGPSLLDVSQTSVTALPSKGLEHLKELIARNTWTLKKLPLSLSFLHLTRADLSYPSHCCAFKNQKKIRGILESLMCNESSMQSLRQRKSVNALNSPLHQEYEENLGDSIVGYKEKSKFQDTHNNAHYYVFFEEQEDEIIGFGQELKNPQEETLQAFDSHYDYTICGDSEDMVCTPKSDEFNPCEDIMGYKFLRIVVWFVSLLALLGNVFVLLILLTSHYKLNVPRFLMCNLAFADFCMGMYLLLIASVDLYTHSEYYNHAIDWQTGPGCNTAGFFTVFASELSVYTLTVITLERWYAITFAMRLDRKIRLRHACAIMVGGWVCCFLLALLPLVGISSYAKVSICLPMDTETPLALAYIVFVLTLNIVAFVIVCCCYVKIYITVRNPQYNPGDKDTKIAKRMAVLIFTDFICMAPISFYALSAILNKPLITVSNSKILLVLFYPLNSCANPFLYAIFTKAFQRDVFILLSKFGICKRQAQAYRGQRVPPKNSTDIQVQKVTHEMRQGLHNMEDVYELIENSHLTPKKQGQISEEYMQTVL
Chain of Luciferin 4-monooxygenase (Photinus pyralis) (P08659 whole entry, looked up): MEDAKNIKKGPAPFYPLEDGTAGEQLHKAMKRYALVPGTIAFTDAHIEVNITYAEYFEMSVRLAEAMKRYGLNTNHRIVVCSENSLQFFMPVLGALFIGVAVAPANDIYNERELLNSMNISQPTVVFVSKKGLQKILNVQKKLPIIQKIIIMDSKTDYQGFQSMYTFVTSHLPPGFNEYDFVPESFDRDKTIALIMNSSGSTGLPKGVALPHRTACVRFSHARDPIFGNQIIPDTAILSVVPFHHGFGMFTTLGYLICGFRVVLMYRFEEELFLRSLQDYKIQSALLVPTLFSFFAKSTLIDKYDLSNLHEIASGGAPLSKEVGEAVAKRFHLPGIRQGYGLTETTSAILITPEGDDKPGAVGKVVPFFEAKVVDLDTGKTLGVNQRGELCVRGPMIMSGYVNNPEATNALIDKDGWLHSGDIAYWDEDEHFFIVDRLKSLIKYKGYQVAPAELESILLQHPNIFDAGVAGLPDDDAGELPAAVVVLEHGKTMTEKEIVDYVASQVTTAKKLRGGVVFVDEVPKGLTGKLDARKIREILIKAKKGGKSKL

O=[N+]([O-])c1ccc2c(c1)Cc1ccccc1-2
inactive: Potency [1] | Potency [2] | Potency [3] | Potency [4] | Potency [5] | Potency [7] | Potency [8] | Potency [9] | Potency [10] | Potency [11] | Potency [12] | Potency [13] | activity change, positive = activation ([14]; at 92.4 µM (top of the series)) 1.03% and -0.93% | Potency [15] | Potency [16] | Potency [17]
active: Potency [6] 54.4 µM

C#C[C@]1(O)CC[C@H]2[C@@H]3CCc4cc(OC)ccc4[C@H]3CC[C@@]21C
inactive: Potency [1] | Potency [2] | Potency [3] | Potency [4] | Potency [5] | Potency [7] | Potency [8] | Potency [10] | outcome [18] | Potency [11] | Potency [13] | activity change, positive = activation ([14]; at 42.5 µM (top of the series)) -12.2% | activity change, positive = activation ([14]; at 92.4 µM (top of the series)) -15.3% | Potency [15] | Potency [17]
active: Potency [6] 27.3 µM and 23.7 µM | Potency [9] 19.3 µM | Potency [12] 45 µM | Potency [16] 24.5 µM and 19 µM

O=CCCCC=O
inactive: Potency [1] | Potency [2] | Potency [3] | Potency [4] | Potency [5] | Potency [6] | Potency [7] | Potency [8] | Potency [19] | outcome [18] | Potency [11] | Potency [12] | Potency [13] | activity change, positive = activation ([14]; at 92.4 µM (top of the series)) -0.881% and -3.51% | Potency [15] | Potency [17]
active: Potency [10] 21.1 µM and 19.5 µM
42.1 µM (active) and inactive: Potency [16]

COC(C)COC(C)COC(C)CO (configuration not stated)
inactive: Potency [1] | Potency [2] | Potency [3] | Potency [4] | Potency [5] | Potency [6] | Potency [7] | Potency [8] | Potency [19] | Potency [9] | Potency [10] | outcome [18] | Potency [11] | Potency [12] | Potency [13] | activity change, positive = activation ([14]; at 92.4 µM (top of the series)) -7.02% and 0.149% | Potency [15] | Potency [16] | Potency [17]

CC(=O)Oc1ccccc1C(=O)Nc1ncc([N+](=O)[O-])s1
active: Potency [1] 14 µM and 18.8 µM | Potency [2] 1.29 µM and 3.09 µM | Potency [3] 19.7 µM and 21.1 µM | Potency [4] 24.8 µM and 23.7 µM | Potency [6] 556 nM and 473 nM | Potency [7] 15.7 µM and 23.7 µM | Potency [12] 9.16 µM and 24.7 µM
inactive: Potency [5] | Potency [9] | Potency [10] | outcome [18] | Potency [15] | Potency [17]

C[C@]12CCC(=O)C=C1CC[C@@H]1[C@@H]2C(=O)C[C@@]2(C)[C@H]1CC[C@]2(O)C(=O)CO
inactive: Potency [1] | Potency [2] | Potency [3] | Potency [4] | Potency [5] | Potency [6] | Potency [7] | Potency [10] | outcome [18] | Potency [12] | Potency [15] | Potency [16] | Potency [17]

C=C(C)C1CC=C(C)CC1 (configuration not stated)
inactive: Potency [1] | Potency [2] | Potency [3] | Potency [4] | Potency [5] | Potency [6] | Potency [7] | Potency [10] | outcome [18] | Potency [11] | Potency [12] | Potency [15] | Potency [17]

Cc1ccc2c(n1)Oc1ccc(C(C)C(=O)OCC(=O)N(C)C)cc1C2 (configuration not stated)
active: Potency [2] 17.4 µM and 15.5 µM | Potency [6] 11.9 µM
24.3% (active) and 6.58% (inactive): activity change, positive = activation ([14]; at 42.5 µM (top of the series))
inactive: Potency [1] | Potency [3] | Potency [4] | Potency [5] | Potency [7] | Potency [8] | Potency [19] | Potency [9] | Potency [10] | outcome [18] | Potency [11] | Potency [12] | Potency [13] | Potency [15] | Potency [17]

Cn1cnc([N+](=O)[O-])c1Sc1ncnc2nc[nH]c12
inactive: outcome [20] | Potency [2] | Potency [6] | Potency [7] | Potency [8] | Potency [9] | Potency [10] | outcome [18] | Potency [12] | Potency [13] | activity change, positive = activation ([14]; at 42.5 µM (top of the series)) 8.83% | Potency [15] | Potency [17]
24.2 µM (active) and inactive: Potency [19]
active: Potency [3] 6.82 µM | activity change, positive = activation ([14]; at 92.4 µM (top of the series)) 19.9% | Potency [16] 19.4 µM

OCCO
inactive: Potency [1] | Potency [2] | Potency [3] | Potency [4] | Potency [5] | Potency [6] | Potency [7] | Potency [9] | Potency [10] | outcome [18] | Potency [11] | Potency [12] | Potency [15] | Potency [17]

OC[C@H]1O[C@@H]2O[C@H]3[C@H](O)[C@@H](O)[C@@H](O[C@H]4[C@H](O)[C@@H](O)[C@@H](O[C@H]5[C@H](O)[C@@H](O)[C@@H](O[C@H]6[C@H](O)[C@@H](O)[C@@H](O[C@H]7[C@H](O)[C@@H](O)[C@@H](O[C@H]8[C@H](O)[C@@H](O)[C@@H](O[C@H]1[C@H](O)[C@H]2O)O[C@@H]8CO)O[C@@H]7CO)O[C@@H]6CO)O[C@@H]5CO)O[C@@H]4CO)O[C@@H]3CO
inactive: Potency [1] | Potency [2] | Potency [3] | Potency [4] | Potency [5] | Potency [6] | Potency [7] | Potency [9] | Potency [10] | outcome [18] | Potency [11] | Potency [12] | Potency [15] | Potency [17]

C=C(C)C(=O)OCCOC(=O)C(=C)C
inactive: Potency [1] | Potency [2] | Potency [3] | Potency [4] | Potency [5] | Potency [6] | Potency [7] | Potency [8] | Potency [19] | Potency [9] | Potency [10] | outcome [18] | Potency [11] | Potency [12] | Potency [13] | activity change, positive = activation ([14]; at 92.4 µM (top of the series)) -0.0914% and 4.51% | Potency [15] | Potency [16] | Potency [17]

Cc1cccc([N+](=O)[O-])c1C
inactive: Potency [1] | Potency [2] | Potency [3] | Potency [4] | Potency [5] | Potency [6] | Potency [7] | Potency [10] | outcome [18] | Potency [11] | Potency [12] | Potency [15] | Potency [17]
